Compounds without any hit were thinned out: in the full panel of roughly 79,000, 15% have a hit. Values without a mark were called inactive. The source made the active and inactive calls. No stated cut-off is given here; in the data, active means growth inhibition above about 70%; inactive means the rest.
experiment: NCI Yeast Anticancer Drug Screen. Data for the rad50 strain (AID 155);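 further: 0% = growth of vehicle-only cultures of the same strain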; settings: S. cerevisiae rad50 strain growth inhibition; at 50.0 µM; hits give high values
Outline: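 Genetically altered yeast (DNA repair pathway); compound treatment; growth inhibition vs vehicle ctrl.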

SMILES	growth inhibition
CN(N)/N=N/c1nc[nH]c1[N+](=O)[O-]	-11.9%
C[N+](C)(C)CC1CCC/C1=N/O (configuration not stated)	44.8%
CCCn1cc2c3c(cccc31)[C@H]1C[C@@H](C)CN(C)[C@@H]1C2	49.4%
CNC(C)Cc1ccccc1OC (configuration not stated)	-10.8%
CO[C@H](C)[C@](O)(C(=O)OCC1=CCN2CC[C@@H](O)[C@H]12)C(C)C	-11.4%
CC1CN=C(NCc2ccccc2)S1 (configuration not stated)	-33.2%
C#CC1(OC(C)=O)CCC2C3CCC4=CC(=O)CCC4(C)C3CCC21C (configuration not stated)	32%
NC(c1ccccc1)P(=O)(O)O (configuration not stated)	-12.7%
CNC(=O)O/N=C(\SC)C(=O)N(C)C	-39.9%
Cc1cccc(C)c1NC(N)=S	3.85%
CCC[As](=O)(O)CC[As](=O)(O)CCC	15.8%
C=[CH][Pb]([CH]=C)([CH]=C)[O]C(C)=O	97.2% (active)
Cc1nc2ccccc2c(=O)n1-c1ccccc1	-13.6%
O=[N+]([O-])c1cccc(C(Cl)Cl)c1	30.5%
COC(=O)C1=C(O)C(C(=O)OC)C2/C(=[N+](/[O-])O)c3c(cc([N+](=O)[O-])cc3[N+](=O)[O-])C1C2[N+](=O)[O-] (configuration not stated)	75.8% (active)
CC(=O)Cc1c[nH]c2ccccc12	-25.2%
CN1CN(c2ccccc2)C2(CCN(CCC3COc4ccccc4O3)CC2)C1=O (configuration not stated)	-15.4%
C[As+](c1ccccc1)(c1ccccc1)c1cccc2ccccc12	10.2%
C=CCOCN1c2cc(OC)c([C@@]3(C(=O)OC)C[C@@H]4CN(CCc5c3[nH]c3ccccc53)C[C@](O)(CC)C4)cc2[C@@]23CCN4CC=C[C@@](CC)([C@@H](OC(C)=O)[C@](O)(C(=O)OC)[C@H]12)[C@H]43	-21.2%
CS(=N)(=O)CCC(N)P(=O)(O)O (configuration not stated)	-29.8%
Cc1ccc(S(=O)(=O)Nc2cc(C)cc(CCN)c2C)cc1	17.1%
CCN(CC)CCn1c(=O)c2ccccc2n(CCN(CC)CC)c1=O	19.6%

Source: PubChem BioAssay (NCI)
